FLuc counter – qHTS profiling assay for firefly luciferase inhibitor/activator using purifed enzyme and Km concentrations of substrates (counterscreen for miR-21 project); Luciferin 4-monooxygenase (Photinus pyralis), P08659; purified FLuc, Km substrates, luminescence inhibition; Potency, µM (top dose mostly 57.5 µM), hits mostly inhibitors; 360,000 compounds, 6.9% hits; also: nearly all actives have a fitted effect of over 55% in size
Target sequence (P08659 whole entry, looked up): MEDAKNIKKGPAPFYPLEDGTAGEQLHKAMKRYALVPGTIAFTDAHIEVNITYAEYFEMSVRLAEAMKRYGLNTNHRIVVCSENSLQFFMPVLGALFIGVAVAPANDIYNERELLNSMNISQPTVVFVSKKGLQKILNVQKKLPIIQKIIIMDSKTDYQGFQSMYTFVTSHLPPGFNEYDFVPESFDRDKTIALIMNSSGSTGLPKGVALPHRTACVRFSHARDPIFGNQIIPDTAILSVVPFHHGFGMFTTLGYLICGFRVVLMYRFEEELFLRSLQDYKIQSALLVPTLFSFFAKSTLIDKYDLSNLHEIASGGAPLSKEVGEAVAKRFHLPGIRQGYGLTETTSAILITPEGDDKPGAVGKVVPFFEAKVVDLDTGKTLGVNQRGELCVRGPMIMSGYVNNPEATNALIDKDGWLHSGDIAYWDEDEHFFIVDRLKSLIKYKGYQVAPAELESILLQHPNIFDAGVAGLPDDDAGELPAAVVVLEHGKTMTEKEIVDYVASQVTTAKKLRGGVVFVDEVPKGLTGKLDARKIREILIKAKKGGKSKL
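Purified P. pyralis luciferase (10nM final) with 10uM D-luciferin and 10uM ATP (Km levels) in 50mM Tris acetate pH 7.5, 10mM Mg acetate, 0.01% Tween-20, 0.05% BSA; qHTS 6-point titration, ~60 µM downward; luminescence read.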
ELG1 DNA repair – qHTS screen for small molecules that inhibit ELG1-dependent DNA repair in human embryonic kidney (HEK293T) cells expressing luciferase-tagged ELG1. HEK293T ELG1-luciferase reporter, luminescence, 16 h; DNA damage induced by 5-fluorouridine. Potency, µM (top dose mostly 46.1 µM), usual class: inhibitors. 330,000 compounds, 2.3% hits. AID 504467, 2011; also: nearly all actives have a fitted effect of over 55% in size
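DMSO vehicle served as the neutral condition. Each well held 2,000 cells given 5-fluorouridine plus compound; after 16 hr at 37 °C/5% CO2, ONE-Glo was added and luciferase measured 30 min later.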
NPC1 promoter act – qHTS Assay for NPC1 Promoter Activators; 320,000 compounds, 2.4% hits; AID 485313, 2010; Huh7 NPC1 promoter luciferase reporter, 24 h; Potency, µM (titrated, usually from 9.22 µM), usual class: activators; also: nearly all actives have a fitted effect of over 60% in size
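Compounds in DMSO were transferred onto Huh7 NPC1-luciferase reporter cells pre-incubated 2 h; after 24 h at 37 °C, Amplite reagent was dispensed and luminescence recorded 10 min later.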
SMN2 splice up – qHTS Assay for Enhancers of SMN2 Splice Variant Expression | Potency, µM (doses to about 46.1 µM), actives largely listed as activators | 210,000 compounds, 2.8% hits | HEK293 SMN2-luciferase splicing reporter, luminescence, 30-36 h; also: nearly all actives have a fitted effect of over 55% in size
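HEK293 cells carry an SMN2 […]–luciferase reporter in which exon 7 inclusion puts luciferase in frame. Cells were plated 10-12 h before compound addition, then incubated 30-36 h at 37C. ONE-Glo luminescence was read; sodium butyrate at 4.5 mM final served as control.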
ELG1 genotox – qHTS screen for small molecules that induce genotoxicity in human embryonic kidney (HEK293T) cells expressing luciferase-tagged ELG1; HEK293T ELG1-luciferase reporter, luminescence, 16 h; Potency, µM (titrated, usually from 46 µM), hits mostly activators; 330,000 compounds, 1.3% hits; AID 504466, 2011; also: nearly all actives have a fitted effect of over 60% in size
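Luminescence read-out: rising ELG1-luciferase signal, reflecting elevated ELG1 protein under genetic stress, flags genotoxic compounds. Cells were treated for 16 hr at 37 °C before ONE-Glo detection.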
Rab9 promoter act – qHTS Assay for Rab9 Promoter Activators; AID 485297, 2010; 320,000 compounds, 2.8% hits; Potency, µM (doses to about 9.22 µM), actives largely listed as activators; Huh7 Rab9 promoter-luciferase reporter, luminescence, 24 h; also: nearly all actives have a fitted effect of over 60% in size
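Rab9 promoter-driven luciferase in stably transfected Huh7 cells; 1500 cells/well rested 2 h, exposed to compound in DMSO for 24 h at 37 °C, 5% CO2. Luminescence read 10 min after adding luciferase reagent at ambient temperature.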
Each line names hits and unclear results; the compound was inactive in the other large screens. Sampled rows, rich in hits. Any-hit rate of the full collection: about 9.2%. Calls follow the shape of the dose curve; as a rule, active = well fitted curve in the direction sought with a large enough effect; inconclusive = small, poorly fitted or top-dose-only effect, or another doubt; inactive = no such curve, though single readings can be large; an effect the other way counts as inactive or inconclusive.

O=C(Nc1cccc(Br)c1)c1cc(S(=O)(=O)N2CCOCC2)cs1	ELG1 DNA repair 16.4µM (no result: SMN2 splice up)
O=C(CN1N=C(c2ccccc2)CCC1=O)NCc1cccs1	none
NNc1nc2sc3c(c2c(=O)n1-c1ccccc1)CCCC3	FLuc counter 12µM (no result: SMN2 splice up)
Cc1ccc(/C(O)=C2\C(=O)C(=O)N(Cc3cccnc3)C2c2ccccc2[N+](=O)[O-])cc1 (configuration not stated)	FLuc counter inconclusive, ELG1 DNA repair inconclusive
c1ccc(C2Nc3ccccc3-c3nc4ccccc4n32)nc1 (configuration not stated)	FLuc counter inconclusive
CCOc1ccc(N2Nc3n[nH]c(N)c3N2)cc1	FLuc counter 19µM, ELG1 DNA repair inconclusive, NPC1 promoter act inconclusive, SMN2 splice up inconclusive, ELG1 genotox inconclusive, Rab9 promoter act inconclusive
Cc1ccc2[nH]c3c(=O)n(CC(=O)N(C)Cc4ccccc4)ncc3c2c1	none (no result: ELG1 DNA repair, NPC1 promoter act, SMN2 splice up, ELG1 genotox, Rab9 promoter act)
CC1CCCN(C(=O)COC(=O)CNC(=O)c2sc3ccccc3c2Cl)C1 (configuration not stated)	FLuc counter 23.9µM (no result: SMN2 splice up)
CC(Oc1ccc2c(-c3ccccc3)cc(=O)oc2c1)C(=O)O (configuration not stated)	none
COc1ccc2nc(Nc3ccc4c(c3)OCO4)sc2c1	FLuc counter inconclusive, ELG1 DNA repair inconclusive, NPC1 promoter act inconclusive, SMN2 splice up inconclusive, ELG1 genotox 5.8µM, Rab9 promoter act 4.47µM
COc1ccc2nc(Nc3ccccc3OC)sc2c1	FLuc counter 0.477µM, ELG1 DNA repair inconclusive, NPC1 promoter act 1.12µM, SMN2 splice up 2.82µM, ELG1 genotox inconclusive, Rab9 promoter act 0.355µM
NCCc1nnc(SCc2ccccc2F)o1	none
Cc1ccc(C(=O)O/N=C/c2ccc(N(C)C)cc2)cc1	FLuc counter inconclusive, ELG1 DNA repair inconclusive (no result: SMN2 splice up)
O=C1S/C(=C\c2ccc(N3CCOCC3)o2)C(=O)N1c1ccccc1	FLuc counter inconclusive, ELG1 DNA repair inconclusive, NPC1 promoter act inconclusive, ELG1 genotox inconclusive, Rab9 promoter act inconclusive
CCOC(=O)C1=C(C)NC(C)=C(C(=O)OCC)C1C(=O)OCC(=O)NCc1ccco1	ELG1 DNA repair 10.3µM (no result: FLuc counter, NPC1 promoter act, SMN2 splice up, Rab9 promoter act)
Clc1ccc(/C=N/c2c(-c3ccco3)nc3ccccn23)cc1	FLuc counter 15µM, ELG1 genotox inconclusive, Rab9 promoter act inconclusive
O=C(NCc1ccccc1)c1noc2c1CCCCC2	FLuc counter 21µM, ELG1 DNA repair inconclusive, NPC1 promoter act 3.5µM, SMN2 splice up 25µM, ELG1 genotox inconclusive, Rab9 promoter act 1.6µM
CC(C)(C)OC(=O)[C@H](Cc1ccccc1)NC(=O)c1nc[nH]c1C(=O)N1CCc2ccccc2C1	none (no result: SMN2 splice up)
Cc1ccc(CNc2nc(C)cs2)cc1	FLuc counter 6.01µM, ELG1 DNA repair inconclusive, NPC1 promoter act 2µM, ELG1 genotox 1.03µM, Rab9 promoter act 1.12µM (no result: SMN2 splice up)
Cc1nc(C)c(-c2nnc(-c3ccccc3Cl)o2)cc1C(=O)NN	none (no result: SMN2 splice up)
CC(/C=C/C(=O)c1ccc(C)cc1)=C\c1ccccc1	FLuc counter 4.3µM, ELG1 DNA repair inconclusive, NPC1 promoter act inconclusive, Rab9 promoter act inconclusive
CCc1ccc(-c2nn(CC(=O)NC3CCCC3)c3c2cnc2ccc(F)cc23)cc1	none (no result: ELG1 DNA repair, NPC1 promoter act, SMN2 splice up, ELG1 genotox, Rab9 promoter act)
Cc1c(Cl)cccc1NC(=O)CNC(=O)CCS(=O)(=O)c1ccc(F)cc1	none (no result: SMN2 splice up)
CC(C)CC(=O)Nc1nnc(S(=O)(=O)N2c3ccccc3CC2C)s1 (configuration not stated)	none (no result: SMN2 splice up)
COc1ccc(C(=O)O/N=C(\N)c2ccccc2)cc1OC	FLuc counter 11µM, ELG1 DNA repair inconclusive, NPC1 promoter act 2.8µM, ELG1 genotox 21µM, Rab9 promoter act 3.5µM (no result: SMN2 splice up)
CCc1noc(C)c1C(=O)NNC(=O)c1ccccc1F	ELG1 DNA repair inconclusive (no result: SMN2 splice up)
O=C(Nc1ccccc1)c1ccc(NC(=O)C2CC2)cc1	FLuc counter 7.6µM, ELG1 DNA repair inconclusive, NPC1 promoter act 1.6µM, ELG1 genotox 21µM, Rab9 promoter act 2.8µM (no result: SMN2 splice up)
O=c1cc(Cn2ccnc2)c2cc(O)ccc2o1	none (no result: SMN2 splice up)
CCn1nc(NC(=O)c2ccncc2)c2cc3cc(C)ccc3nc21	FLuc counter 17µM, ELG1 DNA repair inconclusive, SMN2 splice up 32µM
CCCc1nc2ccc(NC(C)=O)cc2c(=O)n1Cc1ccc(Cl)cc1	FLuc counter inconclusive, ELG1 DNA repair inconclusive, NPC1 promoter act 3.55µM, ELG1 genotox inconclusive, Rab9 promoter act inconclusive
